Screens from PubChem.
A selection: hits, their analogues and other compounds. The true share with any hit is near 1.3%.
12-LOX inh = blocks human arachidonate 12S-lipoxygenase | hit rate 1.1% among 580,000 | P18054 | purified 12hLO, xylenol orange hydroperoxide absorbance | Potency, µM (top dose mostly 108 µM), for inactives: at the highest dose activity change, negative = inhibition, most hits filed as inhibitors; further: potency means the concentration at half of the fitted maximal effect; on the % scale 0 is the no-effect control and ±100 the full control effect
Target sequence (P18054 whole entry, looked up): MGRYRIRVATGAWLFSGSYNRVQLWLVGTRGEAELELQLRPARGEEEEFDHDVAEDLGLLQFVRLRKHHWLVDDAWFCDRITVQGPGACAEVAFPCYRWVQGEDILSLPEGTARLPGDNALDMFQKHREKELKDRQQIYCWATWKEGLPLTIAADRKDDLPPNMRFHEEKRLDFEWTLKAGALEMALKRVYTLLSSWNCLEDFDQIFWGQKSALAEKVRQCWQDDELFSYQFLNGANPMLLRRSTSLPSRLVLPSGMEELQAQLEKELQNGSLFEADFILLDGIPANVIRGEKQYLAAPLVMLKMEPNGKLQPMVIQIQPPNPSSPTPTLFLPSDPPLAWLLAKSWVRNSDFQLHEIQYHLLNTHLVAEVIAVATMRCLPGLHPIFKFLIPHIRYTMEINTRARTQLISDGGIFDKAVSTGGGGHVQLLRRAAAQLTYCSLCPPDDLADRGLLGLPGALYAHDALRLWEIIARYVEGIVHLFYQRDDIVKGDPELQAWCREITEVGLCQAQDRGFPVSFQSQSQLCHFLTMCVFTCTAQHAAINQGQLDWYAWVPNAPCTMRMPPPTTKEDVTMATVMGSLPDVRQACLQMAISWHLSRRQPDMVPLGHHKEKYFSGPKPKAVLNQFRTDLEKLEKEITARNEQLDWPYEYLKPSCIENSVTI
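Purified human 12hLO (150 nM final) in 25 mM Hepes, 0.01% Triton X-100, pH 7.0 was preincubated 15 min at room temperature with compound. Then 40 uM arachidonic acid was added, 30 min. Hydroperoxide was read by Fe-XO absorbance ratio 573/405 nm.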
Glioma ERSR ind = ER stress response induction in glioma | U87-MG GRP78 promoter luciferase reporter, 16 h | Potency, µM, inactives show at the highest dose activation, most hits filed as activators | hit rate 0.02% among 420,000 | AID 602332; further: potency means the concentration at half of the fitted maximal effect; series mostly up to about 76 µM; % of control where 0% means no effect; nearly all actives have a fitted effect of over 35% in size
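ERSR induction read as luciferase luminescence (Bright-Glo, 10 min at room temperature) in stably transfected human U87-MG glioma cells exposed to compounds for 16 h, using GRP78 as sensor.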
Vif-APOBEC3F blk = blocks the Vif interaction with APOBEC3F | hit rate 0.2% among 390,000 | Potency, µM (series often up to 46.1 µM), without a hit: at the top dose activity, negative = active | HeLa A3F-eYFP + Vif (tagged APOBEC3F with the HIV-1 protein that degrades it), YFP fluorescence increase | AID 602313; further: potency means the concentration at half of the fitted maximal effect; % of control where 0% means no effect; nearly all actives have a fitted effect of over 65% in size
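HeLa cells stably expressing Vif plus C-terminally eYFP-tagged A3F were seeded, incubated overnight at 37 deg C, dosed with compound, incubated overnight again at 37 deg C. Yellow fluorescence (Ex 488/Em 500-530) reported blocked Vif-mediated A3F-eYFP degradation.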
Vif-A3G inh = Vif-A3G binding inhibition. HeLa A3G-eYFP + Vif (tagged APOBEC3G with the HIV-1 protein that degrades it), YFP fluorescence, overnight. Q9HC16. hit rate 0.076% among 410,000. Potency, µM (doses to about 46.1 µM), for inactives: at the highest dose activity, negative = active, actives largely listed as inhibitors; further: potency means the concentration at half of the fitted maximal effect; on the % scale 0 is the no-effect control and ±100 the full control effect; nearly all actives have a fitted effect of over 60% in size
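Read-out is eYFP fluorescence (Ex 488/Em 500-530) from Vif-expressing HeLa A3G-eYFP cells; more signal means A3G escaped Vif-mediated degradation. Cells plated overnight, compound pinned in, incubated overnight at 37 deg C.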
TRPML1 blocker = blocks the human TRPML1 channel; Q9GZU1; TRPML1-inducible cells, Ca2+ dye fluorescence, FDSS; hits give low values; inhibition of EC80 agonist-evoked calcium signal; activity change, negative = inhibition, % (concentration not given with the values); hit rate 0.02% among 390,000; AID 624415; in the data active means activity change below about -50%; inconclusive means between about -30% and that limit;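 further: stimulus is agonist 54-4 at its EC80 concentration; on the % scale 0 is the no-effect control and ±100 the full control effect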
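Calcium fluorescence in TRPML1-DL cells induced overnight with Tet: a 110 s read after compound pin addition, then a 110 s antagonist read after challenge with 54-4 at 4 uM final (EC80).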
TRPML1 ag = human mucolipin-1 channel agonism. TRPML1-expressing cells, Ca2+ dye fluorescence, FDSS. activation, % (no concentration beside the values). hit rate 0.12% among 410,000; in the data active means activation above about 50%; inconclusive means mostly about 30% to 49%; further: 0% is about no effect
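Cells: TRPML1-DL, 1X Tet inducer, ~16 h at 37 degrees C/5% CO2. Dye: ABD Ca8 no-wash + quencher, 45-90 min RT. Read: 10 s baseline, compound add, 110 s agonist phase; 54-4 EC80 (4uM final), 110 s antagonist phase.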
* = called active by the depositor; ? = inconclusive; . = no result shown; ! = not active in a repeat. Unless noted, the call rests on the fitted dose curve; in most records, active means well fitted curve in the direction sought with a large enough effect; inconclusive means small, poorly fitted or top-dose-only effect, or another doubt; inactive means no such curve, though single readings can be large; an effect the other way counts as inactive or inconclusive.

SMILES	12-LOX inh	Glioma ERSR ind	Vif-APOBEC3F blk	Vif-A3G inh	TRPML1 blocker	TRPML1 ag
COC(=O)c1cc(-c2ccco2)nc2c(Cl)cccc12	22µM*	.	.	.	.	.
CC(C)N1CCc2c(sc(NC(=O)c3ccc4ccccc4c3)c2C(N)=O)C1	?	-5%	?	?	1	9
Cc1ccccc1CNC(=O)c1nn(C)c(=O)c2ccccc12	11%	.	.	.	.	.
Cc1cc(C)cc(NC(=S)Nc2ccc(Cl)c(Cl)c2)c1	40µM*	-6%	-24%	3%	-1	-1
Nc1c(C(=O)Nc2ccc(F)cc2)sc2nc(-c3cccs3)cc(C(F)(F)F)c12	3%	4%	?	?	-17	?
COc1ccc(N2CCN(CC(O)COc3ccc(C(C)C)c(C)c3)CC2)cc1 (stereo not drawn)	16µM*	-4%	1%	5%	-22	0
CCN1C(=O)[C@H]2[C@@H](c3ccc(-c4ccc(Cl)c(Cl)c4)c(OC)c3)N[C@@](C)(C(=O)OC)[C@H]2C1=O	?	-5%	3%	1%	-1	0
CN1CC(=O)N(C2CCNCC2)Cc2c(NCCc3cccc(F)c3)ncnc21	18µM*	.	.	.	.	.
Cc1ccc(C(=O)O)cc1N1C(=O)c2cccc3c([N+](=O)[O-])ccc(c23)C1=O	5µM*	-12%	?	16%	1	3
CCc1ccc(C2C(C#N)=C(N)SC(N)=C2C#N)s1	.	1%	22µM*	?	20	3
COc1ccc(OC)c2c1C(=O)c1ccccc1C2=O	-5%	-2%	-11%	-13%	-13	11
O=S(=O)(NCc1ccccc1)c1ccc2[nH]c3c(c2c1)CCCCC3	-13%	-4%	-21%	5%	4	0
CC(C)C(=O)Nc1ccc2oc(-c3ccc(F)cc3Cl)nc2c1	9%	.	.	.	.	.
Cc1cccc(/C=N/n2c(COc3ccccc3)n[nH]c2=S)c1	40µM*	4%	0%	1%	-13	3
FC(F)(F)c1cccc(N/N=C/c2cccc(Br)c2)c1	-92%	.	.	.	.	.
NC(=S)NNc1ccc(Cl)c(Cl)c1	16µM*	-5%	0%	2%	24	1
CCc1ccc2cc3c(cc2n1)C(=O)c1ccccc1-3	7.9µM*	-5%	.	-18%	42	-1
O=C(Cc1cccc2ccccc12)NC(=S)Nc1cccc(C(=O)O)c1	35µM*	-3%	1%	-5%	17	0
O=C(c1ccc(OCCN2CCCCC2)cc1)c1c(-c2ccc(O)cc2)sc2cc(O)ccc12	14µM*!	-2%	?	?	0	0
N#Cc1c(-c2ccncc2)cc(-c2ccc(F)cc2)nc1N	-10%	-4%	12%	0%	-2	-1
COC(=O)c1ccccc1NC(=O)NCc1nc(-c2ccc(C)cc2)oc1C	-27%	.	.	.	.	.
COc1ccc(-n2nc3c(N4CCCC(C(=O)NCCc5ccccc5C)C4)nnc(C)c3c2C)cc1 (stereo not drawn)	-3%	-8%	22µM*	?	6	3
Cc1ccc(Sc2nc(C)cc(C)n2)cc1	1%	.	.	.	.	.
Cc1ccc(C(=O)NCC(=O)NCCc2c[nH]c3ccccc23)cc1	11%	.	.	.	.	.
COc1ccc(C(NC(=O)/C=C\c2ccco2)c2ccc(OC)c(OC)c2)cc1 (stereo not drawn)	32µM*	-4%	9%	-6%	6	0
SMILES	12-LOX inh	Glioma ERSR ind	Vif-APOBEC3F blk	Vif-A3G inh	TRPML1 blocker	TRPML1 ag
COc1cc(OC)c(C2=CCN(C(=O)COc3cc(Cl)ccc3Cl)CC2)c(OC)c1	2%	.	.	.	.	.
FC(F)(F)c1ccc(Cl)c(N/N=C/c2ccc(Cl)cc2Cl)c1	40µM*	.	.	.	.	.
O=C(OCC(=O)c1cccs1)c1ccc(C(=O)c2ccccc2)cc1	-49%	.	.	.	.	.
COc1cccc(-c2nc3ccccc3s2)c1O	24%	-8%	-2%	-5%	0	0
CC(=O)Nc1ccc(-c2csc(NC(C)(C)C)n2)c(F)c1	11µM*	.	.	.	.	.
COc1ccc(C(=O)n2nc(-c3ccco3)nc2NCc2cccs2)cc1OC	7.9µM*	0%	4%	-7%	1	1
